Laboratory results: ChEMBL document CHEMBL1961873, “Compounds: GSK PKIS; Assays: Nanosyn kinase panel” (2012)

Molecular target: Tyrosine-protein kinase Lyn (Homo sapiens) (UniProt P07948)
Details: at 1 µM
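Note: kinase tested as its LYN B splice variant, values given as mean percent inhibition.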

Chain of Tyrosine-protein kinase Lyn (Homo sapiens) (P07948 2-512 limits assumed): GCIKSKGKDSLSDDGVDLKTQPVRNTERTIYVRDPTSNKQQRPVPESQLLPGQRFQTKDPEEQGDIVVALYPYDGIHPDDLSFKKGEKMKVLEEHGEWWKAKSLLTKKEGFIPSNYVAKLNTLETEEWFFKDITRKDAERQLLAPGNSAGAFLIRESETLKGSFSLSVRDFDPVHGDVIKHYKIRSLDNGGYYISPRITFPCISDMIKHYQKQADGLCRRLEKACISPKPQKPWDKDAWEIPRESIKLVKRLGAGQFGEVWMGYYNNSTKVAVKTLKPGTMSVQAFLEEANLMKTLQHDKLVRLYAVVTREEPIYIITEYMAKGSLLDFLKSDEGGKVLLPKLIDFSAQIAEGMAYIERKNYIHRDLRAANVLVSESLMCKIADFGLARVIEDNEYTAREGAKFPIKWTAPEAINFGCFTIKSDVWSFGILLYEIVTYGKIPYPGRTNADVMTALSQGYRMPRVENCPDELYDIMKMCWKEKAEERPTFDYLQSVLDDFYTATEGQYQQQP

In order of rising inhibition:
1. CNC(=O)c1cc(-c2ccc(F)cc2)cc(-c2ccc(S(=O)(=O)N3CCCC3)cc2)c1N  1.39%
2. COc1cc2c(cc1Nc1nc(Nc3ccsc3C(N)=O)c3cc[nH]c3n1)N(C(=O)CN(C)C)CCC2(C)C  2.4%
3. Fc1cccc(COc2ccc(Nc3ncnc4sc(-c5ccco5)cc34)cc2Cl)c1  2.48%
4. CCOc1ccc2c(-c3ccnc(Nc4cccc(C(F)(F)F)c4)n3)cnn2n1  3.17%
5. O=C(Nc1n[nH]c2cc(-c3ccc(F)cc3)ccc12)C1CC1  3.43%
6. CN1CCC(n2cnc(-c3ccc(F)cc3)c2-c2ccnc(N)n2)CC1  6.85%
7. COc1ccc(CNC(=O)c2ccc(-c3cc(-c4nnc(C)o4)ccc3C)cc2)cc1  7.12%
8. CNC(=O)c1cncc(/C=C/c2ccccc2Cl)c1  8.12%
9. COc1ccc(-c2cc(-c3c[nH]nc3-c3ccccn3)ccn2)cc1  11.2%
10. CCN(CC)S(=O)(=O)c1ccc(OC)c(Nc2ncc(-c3ccccc3)o2)c1  28.9%
11. COc1ccc2[nH]c3c4[nH]c5ccc(OC)cc5c4c4c(c3c2c1)C(=O)NC4=O  31.5%
12. Nc1nc(-c2ccc(F)cc2)c(-c2ccc3ncccc3n2)s1  33%
13. FC(F)(F)c1cccc(-c2nn3ncccc3c2-c2ccnc(Nc3ccc4c(c3)OCCO4)n2)c1  33.9%
14. NS(=O)(=O)c1ccc(N/N=C2\C(=O)Nc3ccc4ncccc4c32)cc1  40%
15. COc1cccc(-n2ncc3c(N/N=C/c4ccc(F)cc4)ncnc32)c1  43.9%
16. COc1cccc(-c2c[nH]c3c(N/N=C/c4ccncc4)ncnc23)c1  81.8%
